Drawing on PubChem BioAssay (Tox21), this text covers Potency for 29 compounds.

Each structure is given as a SMILES string. Values joined by “and” are separate entries in the source; they are usually repeats but may differ in a detail not shown here. Equal entries are not always repeated. Records with an inconclusive call do not appear. Active and inactive are the calls of the source. Unless noted, the call rests on the fitted dose curve; in most records, active means well fitted curve in the direction sought with a large enough effect in the repeat runs; inconclusive means weak or mixed curves; inactive means no such curve, though single readings can be large; an effect the other way counts as inactive or inconclusive.

The nature of assay [1]: qHTS assay to identify small molecule antagonists of the glucocorticoid receptor (GR) signaling pathway - cell viability counter screen (AID 720693; further: nearly all actives have a fitted effect of over 55% in size). (In general: In qHTS, concentration-response curves come from the screen itself.)
Assay [2] in a line: qHTS assay for identifying genotoxic compounds that show differential cytotoxicity against isogenic chicken DT40 cell lines with known DNA damage response pathways - wild type cell line (AID 743012). Further: nearly all actives have a fitted effect of over 60% in size. Further: potency means the concentration at half of the fitted maximal effect. Put shortly: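 Endpoint: CellTiter-Glo luminescence, 30 min RT. Cells: wild type DT40, 300/well. Exposure: compounds in DMSO, 40 h, 37 C/5% CO2, after ~0.5 h pre-incubation.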
Assay [3] is described as follows: qHTS assay for identifying genotoxic compounds that show differential cytotoxicity against isogenic chicken DT40 cell lines with known DNA damage response pathways - Rev3 mutant cell line (AID 743014). Further: nearly all actives have a fitted effect of over 55% in size. Further: potency means the concentration at half of the fitted maximal effect.
Assay [4] is described as follows: qHTS assay for identifying genotoxic compounds that show differential cytotoxicity against isogenic chicken DT40 cell lines with known DNA damage response pathways - Rad54/Ku70 mutant cell line (AID 743015). Further: nearly all actives have a fitted effect of over 60% in size. Further: potency means the concentration at half of the fitted maximal effect.
A short description of assay [5]: qHTS assay to identify small molecule antagonists of the androgen receptor (AR) signaling pathway - cell viability counter screen (AID 743033; further: nearly all actives have a fitted effect of over 45% in size).
The nature of assay [6]: qHTS assay to identify small molecule antagonists of the androgen receptor (AR) signaling pathway using the MDA cell line - cell viability counter screen (AID 743041; further: nearly all actives have a fitted effect of over 45% in size). Put shortly:
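Viability read by CellTiter-Fluor fluorescence in the same wells as the antagonist screen, added after 15.5 h of a 16 h, 37C exposure. Human breast carcinoma MDA-kb2 AR-luc cells, compounds co-dosed with agonist R1881.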

The target in assay [7] is Androgen receptor (Homo sapiens) (UniProt P10275). Kind of assay: qHTS assay to identify small molecule antagonists of the androgen receptor (AR) signaling pathway (AID 743035; active means well fitted inhibition curve with a large enough effect in the signal ratio in the repeat runs, not every such curve was filed as active; the % refers to the signal ratio). The method, boiled down:
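R1881 agonist challenge of a HEK293 UAS-beta-lactamase AR reporter line in the presence of compound (16 h, 37C); signal taken as FRET fluorescence after 2 h with LiveBLAzer B/G substrate at room temperature.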

Assay [8] shares this target. In words: qHTS assay to identify small molecule agonists of the androgen receptor (AR) signaling pathway (AID 743036; active means well fitted activation curve with a large enough effect in the signal ratio in the repeat runs, with a control signal flat, not every such curve was filed as active; the % refers to the signal ratio). The method, boiled down: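 Reporter line: GeneBLAzer AR-UAS-bla-GripTite (HEK293). Steps: plate cells, 4 h rest, add compounds, 16 h at 37C, add LiveBLAzer B/G substrate, 2 h at RT, read fluorescence.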
Assay [9] shares this target. Kind of assay: qHTS assay to identify small molecule agonists of the androgen receptor (AR) signaling pathway using the MDA cell line (AID 743040; further: nearly all actives have a fitted effect of over 20% in size). Conditions: MDA-kb2 AR-luc cells, MMTV luciferase, 16 h; activity change: at 70.3 µM (top of the series), active compounds read high. Put shortly:
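Luciferase agonist assay: 16 h compound exposure at 37C without CO2 in MDA-kb2 AR-luc cells, whose MMTV promoter responds to both AR and GR. Luminescence measured after 30 min room-temperature incubation with ONE-Glo.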

For assay [10] the target is unchanged. In words: qHTS assay to identify small molecule antagonists of the androgen receptor (AR) signaling pathway using the MDA cell line (AID 743042; further: nearly all actives have a fitted effect of over 55% in size). Put shortly: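 Antagonist mode: compounds plus R1881 agonist added to MDA-kb2 AR-luc cells, incubated 16 h at 37C. Luciferase reporter luminescence quantified, with multiplexed CellTiter-Fluor readout for cell viability.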

Androgen receptor (Homo sapiens), sequence (P10275 whole entry, looked up): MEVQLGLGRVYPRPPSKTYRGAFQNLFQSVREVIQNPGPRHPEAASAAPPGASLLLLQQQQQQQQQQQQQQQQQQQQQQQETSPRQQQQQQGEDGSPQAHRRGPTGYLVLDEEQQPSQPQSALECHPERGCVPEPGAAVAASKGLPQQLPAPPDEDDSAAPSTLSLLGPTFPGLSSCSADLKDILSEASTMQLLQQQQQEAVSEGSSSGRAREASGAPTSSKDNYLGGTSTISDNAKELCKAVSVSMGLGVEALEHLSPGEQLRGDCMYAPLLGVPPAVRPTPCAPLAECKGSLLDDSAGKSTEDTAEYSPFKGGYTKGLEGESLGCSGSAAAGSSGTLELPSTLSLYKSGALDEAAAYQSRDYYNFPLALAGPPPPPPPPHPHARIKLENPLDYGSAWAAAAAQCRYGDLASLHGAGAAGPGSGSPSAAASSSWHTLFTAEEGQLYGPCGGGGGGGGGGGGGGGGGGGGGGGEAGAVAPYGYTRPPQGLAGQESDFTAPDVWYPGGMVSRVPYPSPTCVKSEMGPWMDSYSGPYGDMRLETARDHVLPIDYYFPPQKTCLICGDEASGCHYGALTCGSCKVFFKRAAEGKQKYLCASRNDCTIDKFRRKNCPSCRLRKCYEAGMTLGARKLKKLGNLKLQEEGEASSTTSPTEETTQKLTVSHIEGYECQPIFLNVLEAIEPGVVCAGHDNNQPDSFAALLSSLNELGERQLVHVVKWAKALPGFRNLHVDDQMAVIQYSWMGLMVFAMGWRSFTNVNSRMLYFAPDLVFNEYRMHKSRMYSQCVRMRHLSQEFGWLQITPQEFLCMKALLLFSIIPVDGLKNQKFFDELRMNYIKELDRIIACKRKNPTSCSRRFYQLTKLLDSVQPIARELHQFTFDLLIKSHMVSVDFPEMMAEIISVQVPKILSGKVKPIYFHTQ

In the case of `CC(C)OC(=O)Cc1ccccc1`, the Potency result in [1], in [2], in [3], in assay [4], in assay [5] and in [6] was “inactive” in each case.
As for `Nc1ccccc1C(=O)OCCc1ccccc1`, the Potency result in assay [1], in assay [2], in assay [3], in [4] and in assay [6] was “inactive” each time.
Take `CCC1CCC(=O)O1` (stereo not drawn): the Potency entry in [1], in [2], in assay [3], in assay [4] and in [6] was “inactive” each time.
With `NC(=O)CF`, the Potency entry in assay [1], in assay [2], in [3], in assay [4], in assay [5] and in assay [6] was “inactive” each time.
On to `OCCSSCCO`, for which the Potency result in [1], in assay [2], in assay [3], in assay [4] and in assay [6] was “inactive” in each case.
Take `O=[N+]([O-])c1cc(Cl)c(Cl)cc1Cl`: the Potency entry in assay [1], in assay [2], in [3], in [4], in assay [5] and in [6] was “inactive” each time.
For `C=CC(=O)NC(C)(C)CC(C)=O`, the Potency entry in assay [1], in assay [2], in assay [5] and in [6] was “inactive” in each case. The Potency in [3] is 54.5 µM (active).
In the case of `CCOP(=S)(OCC)SCSc1cc(Cl)ccc1Cl`, the Potency result in assay [1], in [2], in assay [3], in assay [4], in assay [5] and in [6] was “inactive” throughout.
`O=C(N/N=C/c1ccc([N+](=O)[O-])o1)c1cc([N+](=O)[O-])cc([N+](=O)[O-])c1O`: the Potency entry in assay [1], in assay [2] and in assay [4] was “inactive” in each case.
For the compound `CC(C)(C#N)C(C)(C)C#N`, the Potency result in [1], in [2], in assay [3], in assay [4], in assay [5] and in assay [6] was “inactive” each time.
Turning to `CC(C)c1ccc(NC(=O)N(C)C)cc1`, the Potency entry in assay [1], in assay [2], in assay [5] and in [6] was “inactive” in each case. Moreover, the Potency in assay [3] was 68.5 µM (active).
For the compound `COc1ccccc1N1CCNCC1`, the Potency result in assay [1], in assay [2], in [3], in [4], in assay [5] and in assay [6] was “inactive” in each case.
For the compound `C1CS1`, the Potency entry in [1], in assay [2], in [3], in assay [4], in assay [5] and in [6] was “inactive” each time.
For the compound `CCOC(=O)c1cn2nc(OP(=S)(OCC)OCC)cc2nc1C`, the Potency entry in [1] and in [6] was “inactive” in each case. The Potency in assay [2] was 27.3 µM (active); in assay [3], 48.6 µM (active); in [4] it was 38.6 µM (active).
Take `CCCSP(=S)(OCC)Oc1ccc(SC)cc1` (stereo not drawn): the Potency result in assay [1], in assay [5] and in assay [6] was “inactive” in each case. For the same compound, the Potency was 43.3 µM (active) in assay [2], 15.4 µM (active) in [3] and 27.3 µM (active) in assay [4].
`COc1ccc(C(=O)c2c(C)n(CCN3CCOCC3)c3ccccc23)cc1`: the Potency entry in assay [1] and in [6] was “inactive” each time. Further, the Potency in [2] is 26.6 µM (active); in assay [3], 26.6 µM (active); in [4], 29.8 µM (active).
With `COC1=CC(=O)O[C@@H](/C=C/c2ccc3c(c2)OCO3)C1`, the Potency entry in assay [1], in assay [2], in assay [3], in assay [4], in assay [5] and in [6] was “inactive” throughout.
Take `Cc1ccc2c(C)cccc2c1`: the Potency result in assay [1], in assay [2], in [3], in assay [4], in assay [5] and in assay [6] was “inactive” throughout.
Take `CN1C[C@H](C(=O)N[C@]2(C)O[C@@]3(O)[C@@H]4CCCN4C(=O)[C@H](Cc4ccccc4)N3C2=O)C=C2c3cccc4[nH]cc(c34)C[C@H]21`: the Potency result in [1], in [5] and in assay [6] was “inactive” throughout. In addition, the Potency in assay [2] was 21.1 µM (active) and 48.8 µM (active) and 22.6 µM (active); in assay [3], 23.7 µM (active) and 27.4 µM (active) and 18 µM (active); in assay [4], 9.44 µM (active) and 13.7 µM (active) and 10.1 µM (active).
`C=CCOC(=O)C(C)(C)OC(=O)c1cc(-n2c(=O)cc(C(F)(F)F)n(C)c2=O)ccc1Cl`: the Potency result in [1] and in assay [6] was “inactive” throughout. Further, the Potency is 53.4 µM (active) in assay [2], 30 µM (active) in assay [3] and 60 µM (active) in assay [4].
`CON(C)C(=O)Nc1ccc(Cl)cc1`: the Potency result in assay [1], in assay [2], in assay [3], in assay [4], in assay [5] and in assay [6] was “inactive” throughout.
Turning to `OC[P+](CO)(CO)CO`, the Potency result in [1], in assay [2], in assay [3], in assay [4], in assay [5] and in assay [6] was “inactive” throughout.
As for `CCC(C)Cl` (stereo not drawn), the Potency entry in assay [1], in assay [2], in assay [3], in [4], in assay [5] and in assay [6] was “inactive” each time.
As to `CN1CC[C@]23c4c5ccc(O)c4O[C@H]2[C@@H](O)CC[C@H]3[C@H]1C5`, the Potency result in assay [1], in assay [2], in assay [4], in assay [5] and in assay [6] was “inactive” throughout.
For `COC(=O)C1(O)c2ccccc2-c2ccccc21`, the Potency entry in assay [1], in [4], in [5], in assay [7], in assay [8] and in assay [9] was “inactive” throughout. Further, the Potency result in assay [6] and in assay [10] was “inactive” each time.
Turning to `CN1CC[C@]23c4c5ccc(O)c4O[C@H]2[C@@H](O)C=C[C@H]3[C@H]1C5`, the Potency result in [1], in assay [5], in assay [7], in [9], in assay [6] and in assay [10] was “inactive” each time.
As to `COC1CC(=C(c2cccs2)c2cccs2)C[N+](C)(C)C1` (stereo not drawn), the Potency entry in assay [1], in assay [5] and in assay [6] was “inactive” in each case. The Potency is 23.7 µM (active) in assay [2] and 29.8 µM (active) in assay [4].
`Cc1cccc(C)c1NC1=NCCCS1`: the Potency result in [1], in [3] and in assay [6] was “inactive” each time.
Regarding `CN(C1CCCCC1)C1CCCCC1`, the Potency result in [1], in assay [5], in assay [7], in [8], in [9] and in assay [6] was “inactive” each time. Further, the Potency entry in assay [10] is “inactive”. For the same compound, the Potency is 9.69 µM (active) in [3] and 17.2 µM (active) in assay [4].
